Data reported in PubChem BioAssay AID1159580 (chemical genetic matrix, 2015).
The campaign covered roughly 5,500 compounds. About 2,000 (36%) were called active. Not shown: some 18% with an inconclusive outcome. No stated cut-off is given here; in the data, active means normalized growth mostly below about 0.91 (no sharp cut-off); inconclusive means no clear call, values can overlap the other calls; inactive means mostly above about 0.92. The list shows a part of the results.

Test: chemical genetic growth profiling, strain panel (AID 1159580);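 further: tested at 20 µM; growth read once vehicle control cultures reached saturation at 30 °C; 1 = growth at the plate median or of vehicle wells; lower values mean less growth of the strain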
Details: growth OD

Measured: normalized growth

CCCCCC(C)N (configuration not stated)
inactive: S. cerevisiae deletion strains, locus YJR075W, strain HOC1, hits give low values 1.02 | S. cerevisiae deletion strains, locus YKL009W, strain mrt4, hits give low values 0.946 | S. cerevisiae deletion strains, locus YKL068W, hits give low values 1 | S. cerevisiae deletion strains, locus YKL085W, strain MDH1 (second series), hits give low values 1.05 | S. cerevisiae deletion strains, locus YKL085W, strain MDH1, hits give low values 1.05 | S. cerevisiae deletion strains, locus YKL160W, strain elf1, hits give low values 1.03 | S. cerevisiae deletion strains, locus YKL190W, strain CNB1, hits give low values 1.02 | S. cerevisiae deletion strains, locus YKR001C, strain vps1, hits give low values 0.988 | S. cerevisiae deletion strains, locus YKR026C, strain gcn3, hits give low values 1.03 | S. cerevisiae deletion strains, locus YKR091W, strain srl3, hits give low values 1.02 | S. cerevisiae deletion strains, locus YLL001W, strain dnm1, hits give low values 1.03 | S. cerevisiae deletion strains, locus YLL026W, hits give low values 1.03 | S. cerevisiae deletion strains, locus YLL041C, strain sdh2, hits give low values 1.02 | S. cerevisiae deletion strains, locus YLR027C, strain aat2, hits give low values 1.03 | S. cerevisiae deletion strains, locus YLR039C, strain RIC1, hits give low values 1.04 | S. cerevisiae deletion strains, locus YLR058C, strain SHM2, hits give low values 1.02 | S. cerevisiae deletion strains, locus YLR102C, strain apc9, hits give low values 0.995 | S. cerevisiae deletion strains, locus YLR113W, strain HOG1, hits give low values 0.978 | S. cerevisiae deletion strains, locus YLR221C, strain rsa3, hits give low values 1.03 | S. cerevisiae deletion strains, locus YLR258W, strain gsy2, hits give low values 1.02 | S. cerevisiae deletion strains, locus YLR262C, strain YPT6 (second series), hits give low values 1.05 | S. cerevisiae deletion strains, locus YLR262C, strain YPT6, hits give low values 1.05 | S. cerevisiae deletion strains, locus YLR268W, strain sec22, hits give low values 0.972 | S. cerevisiae deletion strains, locus YLR320W, strain mms22, hits give low values 1.04 | S. cerevisiae deletion strains, locus YLR330W, strain CHS5, hits give low values 1.01 | S. cerevisiae deletion strains, locus YLR342W, strain FKS1 (second series), hits give low values 1.03 | S. cerevisiae deletion strains, locus YLR342W, strain FKS1, hits give low values 1.03 | S. cerevisiae deletion strains, locus YLR357W, strain rsc2, hits give low values 1.05 | S. cerevisiae deletion strains, locus YLR370C, strain arc18, hits give low values 1.04 | S. cerevisiae deletion strains, locus YLR371W, strain rom2, hits give low values 0.989 | S. cerevisiae deletion strains, locus YLR384C, strain iki3, hits give low values 1.02 | S. cerevisiae deletion strains, locus YLR418C, strain cdc73, hits give low values 0.994 | S. cerevisiae deletion strains, locus YML016C, strain PPZ1, hits give low values 1.01 | S. cerevisiae deletion strains, locus YML032C, strain rad52, hits give low values 0.986 | S. cerevisiae deletion strains, locus YML120C, strain ndi1, hits give low values 1.03 | S. cerevisiae deletion strains, locus YML124C, strain tub3, hits give low values 0.997 | S. cerevisiae deletion strains, locus YMR058W, strain fet3, hits give low values 1.02 | S. cerevisiae deletion strains, locus YMR078C, strain ctf18, hits give low values 0.98 | S. cerevisiae deletion strains, locus YMR125W, strain sto1, hits give low values 1.03 | S. cerevisiae deletion strains, locus YMR129W, hits give low values 1.02 | S. cerevisiae deletion strains, locus YMR205C, strain PFK2, hits give low values 1.05 | S. cerevisiae deletion strains, locus YMR223W, strain ubp8, hits give low values 1.02 | S. cerevisiae deletion strains, locus YMR231W, strain pep5, hits give low values 1.03 | S. cerevisiae deletion strains, locus YMR263W, strain SAP30, hits give low values 1.02 | S. cerevisiae deletion strains, locus YMR307W, strain GAS1, hits give low values 1.03 | S. cerevisiae deletion strains, locus YNL067W, strain RPL9B, hits give low values 1.01 | S. cerevisiae deletion strains, locus YNL071W, strain lat1, hits give low values 1.03 | S. cerevisiae deletion strains, locus YNL128W, strain TEP1, hits give low values 1.01 | S. cerevisiae deletion strains, locus YNL153C, strain GIM3, hits give low values 1.01 | S. cerevisiae deletion strains, locus YNL183C, strain NPR1, hits give low values 0.943 | S. cerevisiae deletion strains, locus YNL209W, strain ssb2, hits give low values 1.03 | S. cerevisiae deletion strains, locus YNL233W, strain BNI4, hits give low values 1.02 | S. cerevisiae deletion strains, locus YNL248C, strain rpa49, hits give low values 1.03 | S. cerevisiae deletion strains, locus YNL250W, strain rad50, hits give low values 0.994 | S. cerevisiae deletion strains, locus YNL271C, strain bni1, hits give low values 0.985 | S. cerevisiae deletion strains, locus YNL298W, strain CLA4, hits give low values 0.989 | S. cerevisiae deletion strains, locus YNL307C, strain MCK1, hits give low values 0.999 | S. cerevisiae deletion strains, locus YNL322C, strain KRE1 (second series), hits give low values 1.04 | S. cerevisiae deletion strains, locus YNL322C, strain KRE1, hits give low values 1.01 | S. cerevisiae deletion strains, locus YNR049C, strain mso1, hits give low values 1.03 | S. cerevisiae deletion strains, locus YNR052C, strain pop2, hits give low values 0.988 | S. cerevisiae deletion strains, locus YOL006C, strain TOP1, hits give low values 1.01 | S. cerevisiae deletion strains, locus YOL012C, strain htz1 1.25 | S. cerevisiae deletion strains, locus YOL147C, strain pex11, hits give low values 1 | S. cerevisiae deletion strains, locus YOR001W, strain rrp6, hits give low values 1 | S. cerevisiae deletion strains, locus YOR061W, strain CKA2, hits give low values 1.02 | S. cerevisiae deletion strains, locus YOR069W, strain VPS5, hits give low values 1.01 | S. cerevisiae deletion strains, locus YOR070C, strain gyp1, hits give low values 1.02 | S. cerevisiae deletion strains, locus YOR080W, strain dia2, hits give low values 1.04 | S. cerevisiae deletion strains, locus YOR083W, strain WHI5, hits give low values 1.02 | S. cerevisiae deletion strains, locus YOR106W, strain vam3, hits give low values 1.04 | S. cerevisiae deletion strains, locus YOR136W, strain idh2, hits give low values 0.988 | S. cerevisiae deletion strains, locus YOR144C, strain elg1, hits give low values 0.992 | S. cerevisiae deletion strains, locus YOR184W, strain ser1, hits give low values 0.982 | S. cerevisiae deletion strains, locus YOR231W, strain MKK1, hits give low values 0.997 | S. cerevisiae deletion strains, locus YOR265W, strain rbl2, hits give low values 1.02 | S. cerevisiae deletion strains, locus YOR270C, strain vph1, hits give low values 1.07 | S. cerevisiae deletion strains, locus YOR290C, strain snf2, hits give low values 1.02 | S. cerevisiae deletion strains, locus YOR316C, strain cot1, hits give low values 0.999 | S. cerevisiae deletion strains, locus YPL051W, strain arl3, hits give low values 1.01 | S. cerevisiae deletion strains, locus YPL055C, strain LGE1, hits give low values 1.03 | S. cerevisiae deletion strains, locus YPL078C, strain atp4, hits give low values 1.03 | S. cerevisiae deletion strains, locus YPL106C, strain sse1, hits give low values 1.03 | S. cerevisiae deletion strains, locus YPL240C, strain hsp82, hits give low values 1.03 | S. cerevisiae deletion strains, locus YPL241C, strain CIN2, hits give low values 1 | S. cerevisiae deletion strains, locus YPL256C, strain CLN2, hits give low values 0.992 | S. cerevisiae deletion strains, locus YPR119W, strain clb2, hits give low values 0.989 | S. cerevisiae deletion strains, locus YPR141C, strain kar3, hits give low values 0.99 | S. cerevisiae deletion strains, locus YPR163C, strain tif3, hits give low values 0.992 | S. cerevisiae deletion strains, locus YPR167C, strain met16, hits give low values 0.998 | S. cerevisiae deletion strains, strain wtn01, hits give low values 0.997 | S. cerevisiae strains, strain wild type, hits give low values 1.01
